Reference: the supplement of paper PMC10981050
Values joined by “and” are separate entries in the source; they are usually repeats but may differ in a detail not shown here. Equal entries are not always repeated. Structures can show the parent of a compound that is named as a salt.

Columns and labels:
Assay in all cases: cell viability relative to vehicle control; higher = less cytotoxic
Details in all cases: 10 µM
K562 = test system: K562
Method in brief: (§1)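 Each screen used CRISPR-edited mutant and wild-type clones from four leukaemia lines. Compounds were acoustically dispensed at a single 10 µM dose, and CellTiter-Glo luminescence was read after 48 h with the supernatant first removed. Viability was analysed in Genedata Screener and given as percent of the on-plate vehicle control.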

MARIMO = test system: MARIMO
Method in brief: as §1

MOLM14 = test system: MOLM14
Method in brief: as §1

OCI-AML2 = test system: OCI-AML2
Method in brief: as §1

Compound	cell viability (K562; SRSF2 genotype: SRSF2 P95H/wt)	cell viability (K562; SRSF2 genotype: SRSF2 wt/wt) [%]	cell viability (MARIMO; SRSF2 genotype: SRSF2 P95H/wt) [%]	cell viability (MARIMO; SRSF2 genotype: SRSF2 wt/wt) [%]	cell viability (MOLM14; SRSF2 genotype: SRSF2 P95H/wt) [%]	cell viability (MOLM14; SRSF2 genotype: SRSF2 wt/wt) [%]	cell viability (OCI-AML2; SRSF2 genotype: P95H/wt) [%]	cell viability (OCI-AML2; SRSF2 genotype: wt/wt) [%]
CC(=O)OC1CC2(C)C(CC(O)C3C4(C)CCC(O)C(C)C4CCC32C)C1=C(CCC=C(C)C)C(=O)O (stereo unspecified) [Fusidine]	96.3% and 99.9%	89.4	97.5	98	98.9	96.8	94.2	99.2
Cc1ncc(CO)c(CO)c1O [Pyridoxine hydrochloride]	104% and 103%	111	104	112	105	110	104	96.7
Cn1cc(/C=C/C(=O)c2cccc(F)c2)cc1/C=C/C(=O)NO	90.3% and 97.5%	99.5	61.5	72.4	70.1	64.5	59.5	65.3
CC1CNC(=O)NC1=O (stereo unspecified) [Dihydrothymine]	102% and 110%	97.3	96.7	108	97.7	103	94	105
O=C(Nc1cccc(C(F)(F)F)c1)Nc1cc(S(=O)(=O)NC2CC2)ccc1-c1ccsc1	82.6% and 92.4%	80.2	94.2	104	92	94.4	86.6	95
O=C(N/N=C/c1ccc(O)c(O)c1)c1cc2ccccc2cc1O [Dynasore]	88.5% and 89.6%	96	72.8	78.7	94.2	94.4	80	73
OC(c1ccccc1)(c1ccccc1)C12CC[N+](CCOCc3ccccc3)(CC1)CC2 [Umeclidinium bromide]	81.8% and 94.9%	89.5	76.2	90.9	86.5	81.6	75.6	85.1
CN1CCN(C2=Nc3cc(Cl)ccc3Nc3ccccc32)CC1 [Clozapine (Clozaril)]	85.7% and 106%	98.8	104	94.4	101	106	100	98.1
CN(C)CC/C=C1/c2ccccc2Sc2ccc(Cl)cc21 [Chlorprothixene]	80.1% and 80.7%	87.8	78.3	76.7	66.2	82.1	66.6	68.2
Nc1ncn([C@@H]2O[C@H](CO)[C@@H](O)[C@H]2O)c(=O)n1 [Azacitidine (Vidaza)]	47.4% and 45.7%	52.2	45.5	52.8	45.7	40.3	35.8	34.3
CN1C(CCl)Nc2cc(Cl)c(S(N)(=O)=O)cc2S1(=O)=O (stereo unspecified) [Methyclothiazide]	92.4% and 91.5%	98.4	96.5	100	90	97.4	96.3	99
N#CCNC(=O)c1ccc(-c2ccnc(Nc3ccc(N4CCOCC4)cc3)n2)cc1 [Momelotinib (CYT387)]	81.2% and 85.3%	86.1	26.7	42.8	15	5.08	11	15.7
CC(=O)OCC(=O)[C@H]1CC[C@H]2[C@@H]3CCC4=CC(=O)CC[C@]4(C)[C@H]3CC[C@]12C [Deoxycorticosterone acetate]	91.4% and 91.9%	98.4	89.8	99	89	96.2	86.1	76.2
CC(C)(C)c1cc(O)ccc1O	99.8% and 100%	93.8	21.6	0.51	48	54.4	37.9	29.7
COC(=O)c1cc(OC)c(O)c(OC)c1 [Methyl syringate]	101% and 87.8%	91.2	94	102	89.2	92.3	96.8	101
CC(=O)[C@H]1CC[C@H]2[C@@H]3CCC4=CC(=O)CC[C@]4(C)[C@H]3CC[C@]12C [Progesterone (Prometrium)]	78% and 87.7%	81.7	60.7	38.8	75	78.8	54.5	59.9
COc1cc([C@@H]2Oc3cc([C@H]4Oc5cc(O)cc(O)c5C(=O)[C@@H]4O)ccc3O[C@H]2CO)ccc1O [Silymarin (Silybin B)]	106% and 94.4%	95.6	99.6	108	105	102	106	114
NC[C@H](O)c1ccc(O)c(O)c1 [Noradrenaline bitartrate monohydrate (Levoph]	86.5% and 94.4%	98.2	92.6	94.3	85.7	93.7	96.7	103
C[C@]1(O)C[C@@H](c2nc(-c3ccc4ccc(-c5ccccc5)nc4c3)c3c(N)nccn32)C1 [OSI-906 (Linsitinib)]	79.7% and 90.1%	80.6	41.9	40.8	72.2	82.2	29.6	38.1
C[C@H]1[C@H](C)CC[C@]2(C(=O)O)CC[C@]3(C)C(=CC[C@@H]4[C@@]5(C)C[C@@H](O)[C@H](O)C(C)(C)[C@@H]5CC[C@]43C)[C@H]12 [Corosolic acid]	94.6% and 95.3%	93.5	94.7	107	97.3	96.1	103	99.7
COc1ccc(-c2oc3c(CC=C(C)C)c(O[C@@H]4O[C@H](CO)[C@@H](O)[C@H](O)[C@H]4O)cc(O)c3c(=O)c2O[C@@H]2O[C@@H](C)[C@H](O)[C@@H](O)[C@H]2O)cc1 [Icariin]	94.5% and 104%	98.7	98.7	110	108	104	105	112

Compound	cell viability (K562; SRSF2 genotype: SRSF2 P95H/wt)	cell viability (K562; SRSF2 genotype: SRSF2 wt/wt) [%]	cell viability (MARIMO; SRSF2 genotype: SRSF2 P95H/wt) [%]	cell viability (MARIMO; SRSF2 genotype: SRSF2 wt/wt) [%]	cell viability (MOLM14; SRSF2 genotype: SRSF2 P95H/wt) [%]	cell viability (MOLM14; SRSF2 genotype: SRSF2 wt/wt) [%]	cell viability (OCI-AML2; SRSF2 genotype: P95H/wt) [%]	cell viability (OCI-AML2; SRSF2 genotype: wt/wt) [%]
COC(=O)Nc1nc2cc(C(=O)c3ccc(F)cc3)ccc2[nH]1 [Flubendazole (Flutelmium)]	18.9% and 30.8%	27.6	9.3	12	8.51	43.1	6.97	11
Nc1nc2n[nH]nc2c(=O)[nH]1 [Azaguanine-8]	85.3% and 81.8%	82.5	76.2	68.1	82.7	86.6	70.9	54.6
C=C(C)C1CC=C(C=NO)CC1 (stereo unspecified) [Perillartine]	100%	98.3	104	105	93	99.8	100	112
CC(C)(CNC(=O)c1cccc(-c2noc(C(F)(F)F)n2)c1)c1coc(-c2ccccc2)n1	89.2% and 87.4%	94.5	82.1	82.6	91	96	52.5	67.2
COc1ccc([C@@H]2CC(=O)c3c(O)cc(O[C@@H]4O[C@H](CO)[C@@H](O)[C@H](O)[C@H]4O[C@@H]4O[C@@H](C)[C@H](O)[C@@H](O)[C@H]4O)cc3O2)cc1 [Poncirin]	99.7% and 97.1%	99.2	97.8	104	102	94.7	95.1	96
CCCC1O[C@@H]2C[C@H]3[C@@H]4CCC5=CC(=O)C=C[C@]5(C)[C@H]4[C@@H](O)C[C@]3(C)[C@]2(C(=O)CO)O1 (stereo partly specified) [Budesonide]	85.5% and 95.1%	83.7	97.6	103	86.1	84	70.5	87.6
CCCCOc1ccc(CC(=O)NO)cc1 [Bufexamac]	95% and 94.9%	98.8	91.6	88.7	85.7	93.1	98.1	91.8
C=CCNC(N)=S [Allylthiourea]	98.8% and 95.9%	107	108	112	101	104	99.8	110
CC(=O)OCC(=O)[C@@]1(O)CC[C@H]2[C@@H]3CCC4=CC(=O)CC[C@]4(C)[C@H]3C(=O)C[C@@]21C [Cortisone acetate (Cortone)]	110% and 108%	118	118	109	112	112	117	109
COc1ccc([C@@H]2CC(=O)c3c(O)cc(O[C@@H]4O[C@H](CO)[C@@H](O)[C@H](O)[C@H]4O[C@@H]4O[C@@H](C)[C@H](O)[C@@H](O)[C@H]4O)cc3O2)cc1O [Neohesperidin]	109% and 102%	100	97.2	102	104	109	116	127
Nc1ncnc2c1c(I)cn2C1OC(CO)C(O)C1O (stereo unspecified) [5-Iodotubercidin]	4.74% and 10.8%	6.66	12.2	5.58	0.78	0.42	2.92	13.1
OC1OC[C@@H](O)[C@@H](O)[C@@H]1O (stereo partly drawn) [D(-)-Arabinose]	111% and 100%	118	110	109	100	111	116	117
CN1CCN(C(=O)c2ccc(-c3ccc4c(C=O)c(O)ccc4c3)s2)CC1	68.3% and 74.8%	71.6	66.8	53.4	73.2	76.8	72.9	79.5
C[C@@H]([C@H](C)O)[C@H](N)C(=O)O [(4S)-4-Hydroxy-L-isoleucine]	105% and 96.3%	102	100	102	111	102	108	104
COc1ccc2cc([C@H](C)C(=O)O)ccc2c1 [Naproxen Sodium]	99.4% and 104%	96.2	101	97.2	98.6	102	105	98.7
CCN(CC)CC(O)CNc1ccc(NCC2CO2)c2c1C(=O)c1ccccc1C2=O (stereo unspecified)	1.64% and 0.64%	3.62	1.76	2.11	2.26	0.31	0.66	0.95
CCCCCCCCCC(=O)N[C@@H](Cc1c[nH]c2ccccc12)C(=O)N[C@H](CC(N)=O)C(=O)N[C@@H](CC(=O)O)C(=O)N[C@@H]1C(=O)NCC(=O)N[C@@H](CCCN)C(=O)N[C@@H](CC(=O)O)C(=O)N[C@H](C)C(=O)N[C@@H](CC(=O)O)C(=O)NCC(=O)N[C@H](CO)C(=O)N[C@@H]([C@H](C)CC(=O)O)C(=O)N[C@@H](CC(=O)c2ccccc2N)C(=O)O[C@@H]1C [Daptomycin]	94.1% and 95.3%	95	94	103	99	96.5	96	103
Nc1ccn([C@@H]2O[C@H](CO)[C@@H](O)[C@@H]2O)c(=O)n1 [Cytarabine hydrochloride]	83.4% and 98.6%	94.9	28.6	30.5	7.14	1.49	6.92	8.04
CS(=O)(=O)c1ccc([C@@H](O)[C@@H](CO)NC(=O)C(Cl)Cl)cc1 [Thiamphenicol (Thiophenicol)]	86.1% and 88.3%	87.7	103	101	98.5	96.8	97.3	91.2
CCCCCCCCCCCC1=C(O)C(=O)C=C(O)C1=O [Embelin]	91.7% and 88.2%	85.5	90.3	98.8	90.9	91.9	89.3	94.6
CNC[C@@H](O)c1ccc(O)c(O)c1 [L-Adrenaline (Epinephrine)]	101% and 90%	96.3	104	101	87.9	99.3	115	104
